Assay results taken from PubChem BioAssay (NCATS).
Records with an inconclusive call do not appear. Values without a mark were called inactive. Calls follow the shape of the dose curve; as a rule, active = well fitted inhibition curve with a large enough effect; inconclusive = small, poorly fitted or top-dose-only effect; inactive = flat fitted curve, though single readings scatter.

These compounds were tested against Aldehyde dehydrogenase, mitochondrial (Homo sapiens) (UniProt P05091) (assay: qHTS for Inhibitors of the Aldehyde Dehydrogenase Family (ALDH2) Primary screen (AID 2061308;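 also: plate controls were vehicle for no effect and reference inhibitor for full effect; nearly all actives have a fitted effect of over 55% in size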)). Conditions: ALDH2 enzyme inhibition qHTS, 1536-well; series mostly up to 56 µM; activity change, negative = inhibition: at the top concentration.

First: Cc1ccc(-c2cc(C(=O)Nc3ccccn3)c3ccccc3n2)cc1C
Second: COc1ccc(O)c(-c2nc3ccccc3c(=O)n2Cc2ccccc2)c1
The “activity change, negative = inhibition” value of the first is higher: 2.57% for the first, -4.98% for the second.

Going from `N#Cc1ccc(S(=O)(=O)Nc2cnccc2C(=O)Nc2nc(-c3ccccc3)cs2)cc1` to `O=C1CCc2cc(S(=O)(=O)Nc3ccccc3-c3ccccc3)ccc2N1`, the “activity change, negative = inhibition” value falls from 9.86% to -6.14%.

First: CN(C)c1cnc2c(O)ccc([S+](=O)([O-])Nc3ccccc3F)c2c1
Second: CN(C)c1ccc(-c2nc3ccccc3s2)cc1
The “activity change, negative = inhibition” value of the first is lower: 0.666% for the first, 5.91% for the second.

Going from `COc1ccc2nc(-c3cccc(C)c3)sc2c1` to `COc1ccc2nc(-c3cccc(NC(C)=O)c3)sc2c1`, the “activity change, negative = inhibition” value rises from 16.3% to 18.5%.

Compared with `Cc1ccc(-c2ccc(=O)n(CC(=O)NCCCc3ccco3)n2)cc1`, `Cc1ccc(-c2ccc(=O)n(CC(=O)NCCc3ccccc3)c2)cc1` is lower in “activity change, negative = inhibition” value: 3.56% for the first, -0.605% for the second.

Going from `O=C(O)c1ccc(-c2noc(-c3ccc(C(F)(F)F)cc3)n2)cc1` to `COc1ccc(-c2nc(-c3ccc(C(=O)O)cc3)no2)cc1`, the “activity change, negative = inhibition” value rises from -10.5% to 13%.

Going from `O=C(Nc1cncc(-c2ccncc2)c1)c1cccs1` to `O=C(NC(c1ccco1)c1cc(Cl)c2cccnc2c1O)c1cccs1` (stereo not given), the “activity change, negative = inhibition” value falls from -7.32% to -27.5%.

Compared with `Cc1ccc(C2Nc3cccc4cccc(c34)N2)s1`, `CN(C(=O)OC(C)(C)C)c1ccc(-c2nc3ccccc3s2)cc1` is higher in “activity change, negative = inhibition” value: -22.9% for the first, -1.52% for the second.

First: CN(C)CCN(Cc1ccc(-c2ccc(CNCCc3ccccc3)cc2)cc1)C(=O)CCC1CCCC1
Second: COc1ccc(C2Nc3ccccc3C(=O)N2Cc2ccccc2)cc1OCc1ccc(NC(C)=O)cc1 (stereo not given)
The “activity change, negative = inhibition” value of the first is higher: 27.5% for the first, -18.7% for the second.

Compared with `C=C1/C(=C/C=C2\CCC[C@]3(C)[C@@H]([C@H](C)/C=C/[C@@H](C)C(C)C)CC[C@@H]23)C[C@@H](O)C[C@@H]1O`, `COc1ccc(-c2ccc3c(N4CCOCC4)nc(N4CC(C)OC(C)C4)nc3n2)cc1CO` (stereo not given) is higher in “activity change, negative = inhibition” value: -3.16% for the first, 1.87% for the second.

Going from `CS(=O)(=O)c1cccc(-c2csc(N3CCC(C(N)=O)CC3)n2)c1` to `Cc1ccnc(NC(=S)N2CCC(c3cccc(C(F)(F)F)c3)CC2)c1`, the “activity change, negative = inhibition” value falls from 3.35% to -7.45%.

First: CCOc1ccc(CCNC(C)=O)cc1OCC
Second: CCOc1ccc(CCNC(=O)c2ccccn2)cc1OCC
The “activity change, negative = inhibition” value of the first is lower: -14.2% for the first, 0.0283% for the second.

First: Fc1cc(Nc2nc(-c3ccncc3)nc3ccccc23)ccc1OC(F)(F)F
Second: Cc1cnc(-c2ccccc2C(F)(F)F)nc1NCc1ccc(-c2cccnc2)cc1
The “activity change, negative = inhibition” value of the first is lower: -0.61% for the first, 55.4% for the second.

Compared with `Cc1ccnc(NC(=S)N2CCN(c3ccc(C#N)cc3)CC2)c1`, `CC(C)(C)OC(=O)N1CCN(c2ccc(NCc3ccc4c(c3)OCO4)cc2)CC1` is lower in “activity change, negative = inhibition” value: -11.4% for the first, -15.9% for the second.

First: O=C(O)c1cccc(-c2noc(-c3ccc(F)cc3)n2)c1
Second: O=C(O)c1ccc(-c2noc(-c3ccccc3Cl)n2)cc1
The “activity change, negative = inhibition” value of the first is lower: -4.93% for the first, 9.62% for the second.

Compared with `CCC(=O)NC(c1cc(Cl)c2ccccc2c1O)C1CC1` (stereo not given), `COc1ccc(C(=O)NC(c2ccco2)c2cc(Cl)c3cccnc3c2O)cc1` (stereo not given) is higher in “activity change, negative = inhibition” value: -25.3% for the first, -9.43% for the second.

Going from `CC(CN1c2ccccc2Sc2ccc(S(=O)(=O)N(C)C)cc21)N(C)C` (stereo not given) to `COc1cccc(CNc2ccc(S(=O)(=O)Nc3ccccn3)cc2)c1O`, the “activity change, negative = inhibition” value rises from -17.6% to 12.3%.

Compared with `Oc1cc(Nc2ccc(N3CCCCC3)cc2)cc2cccnc12`, `c1ccc2[nH]c(-c3ccc(NCc4ccc5c(c4)OCCO5)cc3)nc2c1` is higher in “activity change, negative = inhibition” value: -12.6% for the first, 10.8% for the second.

Going from `Cc1cc(NCc2ccc(-c3cccnc3)cc2)nc(-c2ccccc2C(C)C)n1` to `CCc1ccc(NC(=O)C(=O)NNC(=O)c2cccs2)cc1`, the “activity change, negative = inhibition” value falls from 45.3% to -22.2%.

First: C=C1CCC2C(C)(CO[C@@H]3O[C@H](CO)[C@@H](O)[C@H](O)[C@H]3O)C(O)CCC2(C)C1C(=O)CC1=CCOC1=O (stereo not given in full)
Second: O=C(NO)c1cnc(N2CCN(S(=O)(=O)c3ccc4ccccc4c3)CC2)nc1
The “activity change, negative = inhibition” value of the first is lower: -5.21% [at 28 µM] for the first, 13.3% [at 28 µM] for the second.
